Shown are actives, neighbours in structure and some others; about 22% of the full set was active somewhere.
LmPK inhibitor: inhibitors of Leishmania mexicana pyruvate kinase | Q27686 | AID 1721 | purified LmPK, Kinase-Glo ATP luminescence, 1 h | 290,000 tested, 0.37% active | Potency, µM (doses to about 57.5 µM), without a hit: at the top dose activity change, negative = inhibition, most hits filed as inhibitors; further: potency means the concentration at half of the fitted maximal effect; on the % scale 0 is the no-effect control and ±100 the full control effect
Target sequence (Q27686 whole entry, looked up): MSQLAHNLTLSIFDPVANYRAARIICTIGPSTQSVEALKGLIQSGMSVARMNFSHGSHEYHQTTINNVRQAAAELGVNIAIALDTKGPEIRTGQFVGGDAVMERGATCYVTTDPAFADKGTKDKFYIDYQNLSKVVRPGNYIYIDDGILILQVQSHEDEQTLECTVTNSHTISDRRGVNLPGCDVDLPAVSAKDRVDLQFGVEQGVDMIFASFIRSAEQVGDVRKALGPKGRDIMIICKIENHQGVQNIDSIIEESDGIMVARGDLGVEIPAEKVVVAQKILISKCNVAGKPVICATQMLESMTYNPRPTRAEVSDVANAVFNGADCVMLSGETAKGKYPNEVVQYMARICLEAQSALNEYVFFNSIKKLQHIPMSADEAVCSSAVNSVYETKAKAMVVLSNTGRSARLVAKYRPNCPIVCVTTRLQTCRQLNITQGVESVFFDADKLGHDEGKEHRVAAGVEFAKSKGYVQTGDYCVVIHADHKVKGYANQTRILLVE
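Pyruvate kinase activity monitored as ATP production (luciferase luminescence). Conditions: 0.1 nM enzyme, 0.5 mM PEP, 0.1 mM ADP, 1 h, RT; normalized against uninhibited and no-enzyme wells.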
Shiga inhibitor: inhibitors of Shiga toxin in Vero cells. Vero cells, Shiga toxin protein synthesis inhibition reporter. inhibition, % at 38.7 µM. 290,000 tested, 9.2% active; in the data active means inhibition mostly above about 28%, no sharp cut-off; inactive means mostly below about 43%; further: 0% is about no effect
Pf growth 48h: P. falciparum growth inhibition at 48 hours (one generation); 310,000 tested, 5.9% active; P. falciparum luciferase growth in erythrocytes, 48 h; AID 504832; Potency, µM (doses to about 28.7 µM), for the others: at the highest dose activity change, negative = inhibition, actives largely listed as inhibitors; further: potency means the concentration at half of the fitted maximal effect; on the % scale 0 is the no-effect control and ±100 the full control effect
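Luciferase-expressing P. falciparum in infected erythrocytes (2% hematocrit, 0.1% parasitemia final) in RPMI 1640/0.5% Albumax were exposed to compound for 48 hours at 37 C, 5% CO2; growth read as luminescence.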
Cycloheximide cs: counter-screen for Shiga toxin inhibitors: cycloheximide protein synthesis inhibition | cell reporter, cycloheximide protein synthesis inhibition counterscreen | max response, % | 300,000 tested, 12% active; in the data active means max response mostly above about 13%, no sharp cut-off; inactive means mostly below about 14%; further: read at 38.3 µM for the half of the compounds with a filed dose; 0% is about no effect
Pf growth 96h: P. falciparum growth inhibition at 96 hours; Potency, µM (highest dose often 28.7 µM), for inactives: at the highest dose activity change, negative = inhibition, actives largely listed as inhibitors; P. falciparum luciferase reporter growth, 96 h; 320,000 tested, 6.9% active; further: potency means the concentration at half of the fitted maximal effect; on the % scale 0 is the no-effect control and ±100 the full control effect
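96 h incubation, 37 C, 5% CO2, of luciferase-reporter P. falciparum-infected RBCs (2% hematocrit, 0.05% parasitemia final) with test compounds; endpoint luminescence.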
An asterisk follows results filed as active; ? = inconclusive; nt = not tested or not shown. Unless noted, the call rests on the fitted dose curve; in most records, active means well fitted inhibition curve with a large enough effect; inconclusive means small, poorly fitted or top-dose-only effect, or another doubt; inactive means no such curve, though single readings can be large or run the other way.

SMILES	LmPK inhibitor	Shiga inhibitor	Pf growth 48h	Cycloheximide cs	Pf growth 96h
COc1cc(/C=N/Nc2nc3ccccc3[nH]2)ccc1O	-9.0%	32.7*	0.828µM*	36.6*	?
CC(C)(C)SCCNC(=O)/C=C/c1ccc(F)cc1	-0.9%	114.5*	?	50.8*	-4.7%
COc1ccc(/C=N/NC(=O)c2ccncc2)cc1CN1CCOCC1	-0.5%	2.9	4.0%	-1.0	22.8%
CSCC[C@H](NC(=O)[C@H](Cc1ccccc1)n1c(=O)[nH]c2ccccc2c1=O)C(=O)N1CCC[C@H]1C(=O)O	3.0%	-11.2	17.2%	-3.9	-4.7%
COc1ccc(Br)cc1CNC(=O)CCCc1cn(C)c2ccccc12	2.4%	-9.5	-7.0%	-2.7	11.7µM*
O=C(C1CCCN(S(=O)(=O)c2ccccc2[N+](=O)[O-])C1)N1CCCC1 (stereo not drawn)	-3.2%	-9.6	10.1%	-3.6	-27.9%
CCCCn1nnnc1SCC(=O)NNC(=O)C1CCCCC1	1.4%	-12.3	?	-3.6	?
Cc1ccc(CSc2nc3ccccc3c(=O)n2Cc2ccco2)cc1	1.7%	62.9*	13.1µM*	13.1	9.28µM*
CCOC(=O)C1=C(C)NC(C)=C(C(=O)OCC)C1C(=O)OCC(=O)NC(C)c1ccccc1 (stereo not drawn)	nt	nt	?	nt	13.1µM*
Cc1cc(Br)ccc1OCC(=O)N1CCCCCC1	0.2%	27.3	nt	24.8*	26.5%
CCN1CCN(c2ccc(NC(=O)c3cccc(F)c3)cc2Cl)CC1	-0.6%	97.2*	-11.6%	18.3*	54.6%
CCOc1ccc(C(=O)COC(=O)c2nn(CC)c(=O)c3ccccc23)cc1	nt	nt	?	nt	6.2%
O=C(Nc1ccc2c(c1)COC2=O)c1ccc(Cl)c(Cl)c1	-8.0%	70.8*	23.9%	33.5*	26.0%
O=C(CNCCO)N1CCc2ccccc21	1.1%	16.2	-2.8%	1.3	7.0%
Cn1c(=O)[nH]c(=O)c2c1nc(SCC(=O)Nc1ccccc1)n2Cc1ccccc1	8.9%	-4.3	11.7µM*	7.5	9.28µM*
CCCc1cnc(N2CCN(C(=S)NC)CC2)nc1	-1.9%	66.0*	143.9%	43.6*	104.0%
O=C(c1ccc(F)cc1Cl)N1CCC2(CC1)OCCO2	-0.8%	-6.2	12.9%	-2.6	0.0%
Cc1cc(NC(=O)CSc2nc3c(c(=O)n2C)SCC3)no1	-3.7%	-3.4	12.0%	-4.6	?
O=C(O)C1CCCN1 (stereo not drawn)	nt	32.2	nt	-4.4	nt
CCc1c(C#N)c(N)nc(SCC(=O)OCc2ccccc2)c1C#N	0.9%	-49.5	9.28µM*	-7.0	?
CCOC(=O)C1(CC2CCCCO2)CCN(Cc2nccn2-c2ccc(OC)cc2)CC1 (stereo not drawn)	7.6%	-7.2	10.4µM*	-1.5	-11.0%
Nc1nc(CSc2ncn(-c3ccccc3)n2)cs1	3.2%	92.4*	235.4%	38.3*	23.2%
Cc1cc(C(=O)NNc2cc(Cl)ccc2Cl)no1	4.7%	13.2	2.7%	-1.1	54.4%
O=C(CN1C(=O)CCSc2ccc(S(=O)(=O)N3CCOCC3)cc21)Nc1ccccc1Cl	3.3%	1.8	?	9.4	-21.3%
O=C1CC(NNc2nc3ccccc3s2)C(=O)N1c1ccc(F)cc1 (stereo not drawn)	0.1%	2.0	4.1%	1.4	21.0%
SMILES	LmPK inhibitor	Shiga inhibitor	Pf growth 48h	Cycloheximide cs	Pf growth 96h
O=C1C(=O)c2ccccc2-c2ccccc21	-4.5%	-40.6	nt	-11.6	?
CC(OC(=O)CC(NC(=O)c1ccccc1Cl)c1ccccc1)C(=O)Nc1cccc(Cl)c1Cl (stereo not drawn)	-1.8%	-13.5	27.4%	-1.1	0.0%
COc1ccc(NC(=O)C/C(C)=N/NC(=O)c2ccccn2)c(OC)c1	-6.8%	87.9*	10.1%	37.5*	13.1µM*
O=C(N/N=C/c1ccc(O)cc1)c1cc(C23CC4CC(CC(C4)C2)C3)[nH]n1	1.6%	47.7	-25.0%	2.3	-26.8%
CC(=O)N1c2ccc(S(=O)(=O)NCCC(=O)Nc3ccc(C)c(Cl)c3)cc2CC1C (stereo not drawn)	-4.8%	-8.2	7.6%	6.6	-32.0%
COCCN1CCN(c2c3c(nc4cc(-c5cccc(F)c5)nn24)CCC3)CC1	5.1%	-3.6	?	1.8	?
Cc1ccc(N2CC(C(=O)Nc3cccnc3)CC2=O)cc1Cl (stereo not drawn)	-3.3%	-8.5	-26.7%	-3.3	47.7%
CC(C)N1CC(C(=O)Nc2ccc(C#N)cc2)CC1=O (stereo not drawn)	-5.5%	23.7	2.0%	-2.1	-34.8%
CNc1nc(-c2ccc3c(c2)CCN3C(=O)c2ccccc2F)c(C)s1	2.5%	61.1*	?	17.5*	?
Nc1c(C(=O)Nc2ccccc2)sc2nc(-c3ccco3)ccc12	-0.8%	94.6*	15.6%	26.8*	14.5%
CCOc1ccc2nc(NC(=O)c3ccco3)sc2c1	?	37.8	198.9%	39.4*	-25.2%
